The source of these data is PubChem BioAssay (NCATS).

Inconclusive results are not listed. Calls of active or inactive are those of the source. Calls come from the whole dose curve; as a rule, active = well fitted inhibition curve with a large enough effect; inconclusive = small, poorly fitted or top-dose-only effect; inactive = flat fitted curve, though single readings scatter.
% is set by controls: 0 for no effect and ±100 for the full control effect.

For the experiment, the system named is astro (control astrocytes). The experiment in a line: Drug repurposing screens with cells derived from glioblastoma tumor samples (AID 1345199). Note: nearly all actives have a fitted effect of over 40% in size. As to conditions: viability, ATP luminescence, 48 h; series mostly up to 45.9 µM; activity, negative = cell killing: at the top concentration. In short, it runs like this: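 Four patient lines of CD133+ GBM neurospheres were screened at several concentrations; hits were retested in those lines plus three slower-growing GBM lines, using 48-hour treatment and ATP-based viability.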
Regarding `CC[C@]12CCCN3CCc4c(n(c5ccccc45)[C@@](O)(C(=O)OC)C1)[C@@H]32`, the “activity, negative = cell killing” value is -23.4% (inactive).

Take `CN1CC(=O)NC1=N`: the “activity, negative = cell killing” value was -16.3% (inactive).

In the case of `O=C(/C=C/c1ccc(O)c(O)c1)O[C@@H]1C[C@@](OC(=O)/C=C/c2ccc(O)c(O)c2)(C(=O)O)C[C@@H](O)[C@@H]1O`, the “activity, negative = cell killing” value was -8.42% (inactive).

As for `Cn1c(=O)c2c(ncn2CCO)n(C)c1=O`, the “activity, negative = cell killing” value is -14.7% (inactive).

As for `OCc1ccc(Cl)cc1Cl`, the “activity, negative = cell killing” value was -3.28% (inactive).

Take `NC(N)=NS(=O)(=O)c1ccc(N)cc1`: the “activity, negative = cell killing” value is -7.77% [at 21.2 µM] (inactive).

Take `CC1(C)[C@@H](OC(=O)CCC(=O)O)CC[C@]2(C)[C@H]3C(=O)C=C4[C@@H]5C[C@@](C)(C(=O)O)CC[C@]5(C)CC[C@@]4(C)[C@]3(C)CC[C@@H]12`: the “activity, negative = cell killing” value is -16.3% [at 21.2 µM] (inactive).

As to `CC(=O)N1C[C@H](O)C[C@H]1C(=O)O`, the “activity, negative = cell killing” value was 1.26% (inactive).

In the case of `CO[C@@]1(NC(=O)C(C(=O)O)c2ccc(O)cc2)C(=O)N2C(C(=O)O)=C(CSc3nnnn3C)CO[C@@H]21` (stereo partly drawn), the “activity, negative = cell killing” value was -6.39% [at 21.2 µM] (inactive).

On to `CCS(=O)(=O)CCn1c([N+](=O)[O-])cnc1C`, for which the “activity, negative = cell killing” value is -8.53% [at 21.2 µM] (inactive).

For the molecule `CC(=O)NCc1c(I)c(NC(C)=O)c(I)c(C(=O)O)c1I`, the “activity, negative = cell killing” value is -7.62% (inactive).

Take `Cc1c(C)c2c(c(C)c1OC(=O)c1cccnc1)CC[C@@](C)(CCC[C@H](C)CCC[C@H](C)CCCC(C)C)O2`: the “activity, negative = cell killing” value was -22% (inactive).

Take `NC(=O)NS(=O)(=O)c1ccc(N)cc1`: the “activity, negative = cell killing” value is -6.82% (inactive).

Turning to `C[N+]1(C)CCCC(OC(=O)C(O)(c2ccccc2)c2ccccc2)C1` (stereo not drawn), the “activity, negative = cell killing” value is -11.7% [at 21.2 µM] (inactive).

In the case of `O=C(O)c1cc(=O)c2ccccc2o1`, the “activity, negative = cell killing” value was -16.2% (inactive).

As to `CCN(CC)CCc1nc(-c2ccccc2)no1`, the “activity, negative = cell killing” value is -7.63% [at 21.2 µM] (inactive).

For the molecule `CN1C(=O)CC(c2ccccc2)C1=O` (stereo not drawn), the “activity, negative = cell killing” value is -4.26% (inactive).

Take `COc1nccnc1NS(=O)(=O)c1ccc(N)cc1`: the “activity, negative = cell killing” value was -12.6% (inactive).

As for `CC(=O)N[C@@H](CC(C)C)C(=O)O`, the “activity, negative = cell killing” value is -10.5% (inactive).

Take `CC(C)(C)C(=O)OCOC(=O)[C@@H]1N2C(=O)[C@@H](NC(=O)[C@H](N)c3ccccc3)[C@H]2SC1(C)C`: the “activity, negative = cell killing” value was -3.19% [at 21.2 µM] (inactive).

As for `COc1ccc(-c2cc(=O)c3c(O)cc(O[C@@H]4O[C@H](CO[C@@H]5O[C@@H](C)[C@H](O)[C@@H](O)[C@H]5O)[C@@H](O)[C@H](O)[C@H]4O)cc3o2)cc1O`, the “activity, negative = cell killing” value is -9.22% (inactive).

Consider `Cc1c(I)c(=O)n(-c2ccccc2)n1C`, for which the “activity, negative = cell killing” value is -17.3% (inactive).

For `CCc1cccc(CC)c1NC(=O)CN(CC(=O)O)CC(=O)O`, the “activity, negative = cell killing” value was -13.4% [at 21.2 µM] (inactive).

`O=C(O)CCC(=O)O`: the “activity, negative = cell killing” value was -2.82% (inactive).

On to `CC(=O)N[C@H]1[C@H]([C@H](O)[C@H](O)CO)OC(C(=O)O)=C[C@@H]1N=C(N)N`, for which the “activity, negative = cell killing” value is -10.7% (inactive).

In the case of `CN[C@@H]1[C@H](O)[C@H](NC)[C@H]2O[C@@]3(O)C(=O)C[C@@H](C)O[C@H]3O[C@@H]2[C@H]1O`, the “activity, negative = cell killing” value was -4.49% [at 21.2 µM] (inactive).

With `CC(C)CCCC(C)CCCC(C)CCCCC(C)CCCC(C)CCCC(C)C` (stereo not drawn), the “activity, negative = cell killing” value was -9.27% (inactive).

Regarding `NC(=O)CC[C@@H](N)C(=O)O`, the “activity, negative = cell killing” value was -4.06% (inactive).

With `COC(=O)N/N=C/c1c[n+]([O-])c2ccccc2[n+]1[O-]`, the “activity, negative = cell killing” value was -8.09% (inactive).

For `O=C(O)c1ccccc1C(=O)Nc1ccc(S(=O)(=O)Nc2nccs2)cc1`, the “activity, negative = cell killing” value was -5.41% (inactive).

`COc1cc(O)cc(O)c1`: the “activity, negative = cell killing” value was -9.13% (inactive).

As to `C[C@@H]1O[C@@H](OC[C@H]2O[C@@H](Oc3c(-c4ccc(O)c(O)c4)oc4cc(O)cc(O)c4c3=O)[C@H](O)[C@@H](O)[C@@H]2O)[C@H](O)[C@H](O)[C@H]1O`, the “activity, negative = cell killing” value is -9.33% (inactive).

For `CCN(CC)S(=O)(=O)c1ccc(C(=O)O)cc1`, the “activity, negative = cell killing” value was -4.26% (inactive).

Turning to `Cc1c(Cn2ccnc2)c2ccccc2n1CCC(=O)O`, the “activity, negative = cell killing” value is -12% (inactive).

As to `CN1C(C)(C)CCCC1(C)C`, the “activity, negative = cell killing” value was -17.4% (inactive).

Turning to `CC1(C)S[C@@H]2[C@H](NC(=O)C(C(=O)O)c3ccccc3)C(=O)N2[C@H]1C(=O)O` (stereo partly drawn), the “activity, negative = cell killing” value was -11.8% (inactive).

Consider `CN[C@@H]1[C@@H](O)[C@@H](O[C@@H]2[C@H](O)[C@H](O[C@H]3OC(CN)=CC[C@H]3N)[C@@H](N)C[C@H]2N)OCC1(C)O` (stereo partly drawn), for which the “activity, negative = cell killing” value is -14.5% (inactive).

On to `C/C=C1\[C@H]2C=C(C)C[C@]1(N)c1ccc(=O)[nH]c1C2`, for which the “activity, negative = cell killing” value is -10.8% (inactive).
